Most compounds without a hit are left out; they make up all but 1% or so of the library.
CTSL1 counter: blocks F. hepatica cathepsin L1 in PFM18AAP counter-screen. recombinant F. hepatica cathepsin L1, Z-Leu-Arg-MCA fluorescence. inhibition, % at 5.96 µM. 300,000 tested, 0.49% active;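 active means inhibition above the mean of all tested compounds plus 3 SD, set per screening campaign, cut at about 17% in these data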;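 further: 0% = plate median of test compound wells and 100% = 1 µM Z-Phe-Ala-diazomethylketone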
iPSC survival up: increases survival of single human iPS cells; survival enhancement, % at 20 µM; hiPSC single-cell survival, ATPlite luminescence; 100% = ROCK inhibitor wells, 0% = DMSO; 360,000 tested, 0.044% active; in the data active means survival enhancement above about 18%;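 further: cells exposed to compounds for 16 hours before the ATP read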
CR mimetic SO: lowers age-related superoxide in aged yeast cells | S. cerevisiae aged cells, superoxide DHE fluorescence; hits give low values | superoxide response (% of plate mean), % at 10 µM | 330,000 tested, 0.18% active;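 active means superoxide response under a set limit, about three screen SD below normal, cut at about 65% in these data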;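 further: yeast aged for seven days with compound at 30 °C before DHE staining; 100% = average MFI of all compound-treated wells on the plate with controls excluded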
V-ATPase pHluor: regulators of yeast V-ATPase proton transport | S. cerevisiae, pHLuorin cytosolic pH fluorescence | response, % at 10 µM | 350,000 tested, 0.37% active | AID 504577; in the data active means response mostly above about 7.3%, no sharp cut-off; inactive means mostly below about 5.4%; further: actives read high
V-ATPase pH SP: yeast V-ATPase proton transport regulation; AID 602197; shares compounds with V-ATPase pHluor; 980 tested, 2% active; response, % at 10 µM; S. cerevisiae pHLuorin cytosolic pH; in the data active means response above about 24%;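 further: plate controls were vehicle wells for no effect and positive control wells for full effect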
Starred values were filed as active, the others as inactive; nt = not tested or not shown.

SMILES	CTSL1 counter	iPSC survival up	CR mimetic SO	V-ATPase pHluor	V-ATPase pH SP
Cc1ccccc1CNC(=O)C(=O)Nc1nccs1	1	-1	89	1	nt
CC(NC(=O)c1ccc(F)cc1)C(=O)NC1=NCCS1 (stereo not given)	6	4	97	-4	-2
CC1CN(CC(O)COc2ccc(C(C)C)cc2)CC(C)O1 (stereo not given)	3	-3	120	8.8*	0
CCOC(=O)N1CCN(C(=O)c2cc3n(n2)C(C(F)(F)F)CC(c2ccc4c(c2)OCO4)N3)CC1 (stereo not given)	2	-1	94	7.4*	-23
CCOc1ccc(NS(=O)(=O)c2ccc(SC)cc2)cc1	1	0	100	4	nt
CC1(C(=O)NS(=O)(=O)c2ccccc2)CCN1C(=O)Cc1cc(F)ccc1F (stereo not given)	nt	1	nt	nt	nt
Cc1ccc(C(=O)CCC(=O)NC2=NCCS2)cc1	nt	2	82	2	-2
CC(=O)c1ccc(NC(=O)CN2CCC(NC(=O)c3ccccc3C)CC2)cc1	nt	-2	nt	8.2*	-1
Cc1cc(C)c(NC(=O)CSc2nc3ccc(N4C(=O)c5ccccc5C4=O)cc3s2)c(C)c1	0	1	116	9.0*	-47
COc1ccc2c(c1)C(c1ccc(C)o1)=NNC(c1cccnc1)=N2	0	4	104	8.6*	6
